Reference: ChEMBL document CHEMBL1157539, “Thousands of chemical starting points for antimalarial lead identification” (Nature, 2010)

The molecules below were run on HepG2 (assay: GSK_TCMDC: Percent inhibition of human HepG2 cell line. Test compounds present at 10uM.).
Format: functional

Compound	Inhibition
COc1cc(C(=O)NCCCN2CCN(c3cc(Cl)ccc3OC)CC2)ccc1-c1nc2cc(Cl)c(Cl)cc2[nH]1	12%
CN(C)C(=O)c1ccc(CN(Cc2ccc(OC(C)(C)C)cc2)Cc2ccc3c(c2)OCCO3)cc1	0%
Clc1ccc(-c2cc(-c3csc(NCCN4CCOCC4)n3)on2)c(Cl)c1	39%
N#Cc1ccc(CNCCCCCCCNCc2ccc(-c3ccccc3)cc2)cc1	19%
O=C(NCCSCc1c(F)cccc1Cl)c1cnc2c(c1)nc(-c1c[nH]c(-c3ccccc3)n1)n2CCc1c[nH]cn1	10%
CN(C)CCOc1cc(NC(=O)c2ccc(-c3ccc(Cl)cc3Cl)cc2)ccc1-c1ccccc1	45%
COc1ccc(-c2nc(NC(=O)CS(=O)(=O)c3ccc(OC)cc3)sc2C)cc1	6%
Cc1cc(=NN=CC=Cc2ccccc2)c2ccccc2[nH]1	19%
CC(C)S(=O)(=O)N1CCN(Cc2ccc3c(c2)nc(NC(=O)c2ccsc2)n3C[C@H](O)c2ccccc2)CC1	56%
Clc1cccc(Cl)c1CCNCC1CCN(CC2CCCCC2)CC1.O=C(O)C(F)(F)F	39%
COc1cccc(NC(=O)[C@H](C)n2c(=O)[nH]c3ccccc3c2=O)c1	8%
O=C(Nc1cccc(-c2ccc(CN3CCCC3)cc2)c1)c1cccc(Cl)c1.O=C(O)C(F)(F)F	32%
CN1c2ccccc2Sc2cc(CNCCSCCNCc3ccc4c(c3)Sc3ccccc3N4C)ccc21.Cl	58%
Cc1ccccc1CCNC(=O)c1cnc(N2CCN(c3ccncc3)CC2)c(Cl)c1.O=C(O)C(F)(F)F	36%
CCn1c(SCc2ccccc2)nc2c1c(=O)[nH]c(=O)n2C	1%
Cc1cc(OCCCN2CCCCC2)ccc1NC(=O)COc1ccc(Cl)cc1C(=O)c1cc(Cl)cc(C#N)c1	28%
O=C(O)/C=C\C(=O)O.c1cc(CN2CCCCC2)cc(OCCCNc2ccnc3ccccc23)c1	48%
Cc1nc2c(Nc3nc(-c4ccncc4)cs3)ncnc2n1-c1ccccc1Cl	14%
COCCNC(=O)c1ccc(OC2CCN(Cc3ccc(F)c(F)c3)CC2)c(Cl)c1	8%
Cc1cccc2nc(-c3cccc(-c4cccc(NC(=O)c5csnn5)c4)c3)[nH]c12	10%

Compound	Inhibition
Cc1cc(N[C@@H](C)C(=O)Nc2ccccc2)nc(NCCc2ccc(F)cc2)n1.O=C(O)C(F)(F)F	33%
O=C(O)C(F)(F)F.S=C(Nc1cccc(Cl)c1)NC1CCN(c2ccnc3cc(Cl)ccc23)C1 (centres undefined)	16%
C/C=C/COc1ccc(-c2c(C)[nH]c(C)c(Cl)c2=O)cc1	0%
O=C(NC1CCCCC1)N(Cc1ccc(-c2ccc(CNCc3ccc4c(c3)OCO4)cc2)cc1)C1CCN(Cc2ccccc2)CC1.O=C(O)C(F)(F)F	28%
CC(C)CC(=O)N1CCNC[C@@H]1C(=O)NC1CC1.O=C(O)C(F)(F)F	0%
COc1cccc(C(=O)N2CCOC(CCN3CCC(c4ccccc4)CC3)(c3ccc(Cl)c(Cl)c3)C2)c1 (centres undefined)	38%
CN1CCC(Oc2ccc(CN3CC[C@H](NC(=O)c4cccc(C#N)c4)C3)c3ccccc23)C1.O=C(O)C(F)(F)F (some centres undefined)	10%
Cc1cc(N(C)C)nc(Nc2ccc(NC(=O)c3ccc(F)cc3)cc2)n1	8%
CN(c1ccc(NC(=O)Nc2cc(C(C)(C)C)on2)cc1)c1ccnc(NCCOC(=O)Nc2cc(C(C)(C)C)on2)n1.O=C(O)C(F)(F)F	59%
O=C(Nc1ccc(N2CCNCC2)nc1)c1oc(-c2ccccc2)nc1C(F)(F)F	7%
Cc1cc(Cl)c(Cl)cc1NC(=O)Nc1cccc(C(F)(F)F)c1	1%
Cc1cccc2nc(-c3ccc(-c4ccc(CN5CCN(CCO)CC5)cc4)cc3)[nH]c12.O=C(O)C(F)(F)F	20%
CN(C)Cc1cccc(CNC(=O)c2sccc2OCc2ccc(Cl)cc2)c1	7%
CC(C)NCC(O)Cn1c2ccc(Br)cc2c2cc(Br)ccc21 (centres undefined)	100%
CN1CCCC(CN2CCN(Cc3ccc(-c4cccc(-c5nc6cc(F)ccc6[nH]5)c4)cc3)CC2)C1.O=C(O)C(F)(F)F (centres undefined)	92%
Fc1ccc(NC(=S)NCCc2ccccc2)cc1	0%
Fc1ccc2[nH]c(-c3cccc(-c4cccc(CNCCc5ccncc5)c4)c3)nc2c1.O=C(O)C(F)(F)F	22%
Cl.N=C(N)NN=Cc1cc([N+](=O)[O-])ccc1Sc1ccccc1CO	25%
COc1cc(C)ccc1N1CCN(CCCCNC(=O)c2ccc(NC(=O)c3ccc(Cl)cc3)cc2)CC1	30%
